Results published in the supplement of paper PMC3484114.
± gives the standard deviation.

What follows are compounds tested on OVCAR-3-derived ovarian cancer stem-like cells (spheroids) (assay: cell growth relative to untreated control; higher = more growth (less inhibition)). Details: 2.29 µM; 96 h.
Outline: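 OVCAR-3 spheroid-derived stem-like cells were trypsin-dissociated, seeded at 50,000 cells/mL in stem cell medium in ultra-low attachment 96-well plates and preincubated 24 h. Compounds were then added at 2.29 uM for 96 h at 37°C, 5% CO2, in 4 replicate wells. Viability was read as TOX8 resazurin fluorescence (ex 560/em 590 nm) after 4 h. Percent growth was calculated relative to untreated wells after blank subtraction and Grubbs outlier removal.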

Structure (SMILES)	cell growth
CNC(=O)ON(C(C)=O)C(=O)NC	114 ± 42%
Cn1c(=O)[nH]c2nncnc2c1=O	92.3 ± 13%
CC[C@@]1(O)C[C@H](O[C@H]2C[C@H](N(C)C)[C@H](O)[C@H](C)O2)c2c(cc3c(c2O)C(=O)c2c(O)ccc(O)c2C3=O)[C@H]1C(=O)OC	50.3 ± 31%
CC1=C(N2CC2)C(=O)C(CO)=C(N2CC2)C1=O	9 ± 3.5%
N#Cc1cn([C@@H]2O[C@H](CO)[C@@H](O)[C@H]2O)c2ncnc(N)c12	8.9 ± 3.4%
c1csc(C[N+]23CN4CN(CN(C4)C2)C3)c1	108 ± 17%
O=[N+]([O-])c1ccc2c(c1)/C(=N/N=C1c3ccccc3Cc3ccccc31)c1cc([N+](=O)[O-])cc([N+](=O)[O-])c1-2	57.1 ± 34%
O=C1N[C@H]2[C@H](O)[C@H](O)[C@@H](O)[C@H](O)[C@@H]2c2cc3c(c(O)c21)OCO3	19.5 ± 2.6%
COC(=O)C1C(O)C(C)C(O)C(C)/C=C\C=C(C)C(=O)Nc2c(C)c(OC(C)=O)c3c(c2O)C(=O)C(C)=C2OCOC(=C23)C(C)=CC(C)(O)C(O)C(C)C1O (stereo unspecified)	84.9 ± 18%
CC(=O)O[C@H]1C(=O)[C@@]2(C)[C@H]([C@H](OC(=O)c3ccccc3)[C@]3(O)C[C@H](O)C(C)=C1C3(C)C)[C@]1(OC(C)=O)CO[C@@H]1C[C@@H]2O	123 ± 26%
CCC[CH2][Sn]([CH2]CCC)([CH2]CCC)[O]c1cc(Cl)c(Cl)cc1Cl	8.8 ± 3.7%
C[C@@H]1CCOC(=O)/C=C/C=C\C(=O)O[C@@H]2C[C@H]3O[C@@H]4[C@@H]5O[C@]5(C)[C@H](O)C[C@]4(COC(=O)[C@H]1O)[C@]2(C)[C@@]31CO1	13.4 ± 5.4%
CC1=CC(O)C(O)C2(C)C1CC1OC(=O)C(O)C3C(C)C(O)C4(O)OCC13C42 (stereo unspecified)	128 ± 36%
C1CN1c1nc(N2CC2)nc(N2CC2)n1	129 ± 82%
COc1cc2c(c(OC)c1OC)-c1ccc(OC)c(=O)cc1[C@@H](NC(C)=O)CC2	47.9 ± 11%
COc1cccc2c1C(=O)c1c(O)c3c(c(O)c1C2=O)C[C@@](O)(C(C)=O)C[C@@H]3O[C@H]1C[C@H](N(Cc2ccccc2)Cc2ccccc2)[C@H](O)[C@H](C)O1	62.8 ± 11%

Structure (SMILES)	cell growth
Cc1ccc(N=Nc2c(O)ccc3ccccc23)cc1	74.1 ± 8.8%
[O-][Cl+3]([O-])([O-])[O-].c1ccc(-c2csc3c4ccccc4c4ccccc4[n+]23)cc1	45.5 ± 12%
COc1cc([C@H]2c3cc4c(cc3C[C@@H]3COC(=O)[C@H]32)OCO4)cc(OC)c1OC	39.5 ± 18%
C=C1C(C)C2C(Cc3ccccc3)NC(=O)C23C(OC(C)=O)/C=C/C(C)(O)CC(C)C/C=C/C3C1O (stereo unspecified)	90.3 ± 20%
O=C([O][Hg][CH2]C1COC([CH2][Hg][O]C(=O)c2ccccc2)CO1)c1ccccc1 (stereo unspecified)	69.9 ± 76%
COC1CC(OC2CCC3(C=O)C4CCC5(C)C(C6=CC(=O)OC6)CCC5(O)C4CCC3(O)C2)OC(C)C1OC1OC(CO)C(O)C(O)C1O (stereo unspecified)	8.05 ± 3.3%
CCC[CH2][Sn]1([CH2]CCC)[S]CC[N]1S(=O)(=O)c1ccc(C)cc1	36.9 ± 13%
CC(C)(Br)C(=O)C(Br)Br	88.9 ± 28%
N#CC(NCc1cccc(CNC(C#N)c2ccccc2)c1)c1ccccc1 (stereo unspecified)	93.3 ± 30%
CC1=C2C(=CC(C)(C)[C@@H]2O)C(=O)[C@](C)(O)C12CC2	20.3 ± 2.4%
COc1ccc(-c2cc(=O)c3c(OC)c(OC)c(OC)cc3o2)cc1	120 ± 31%
CC(/C=N/N=C(N)N)=N\N=C(N)N	70.6 ± 16%
COc1cccc2c1cc([N+](=O)[O-])c1c(C(=O)O)cc3c(c12)OCO3	95.5 ± 14%
CC[C@@]12CCCN3CC[C@]4(c5cccc(OC)c5N(C(C)=O)[C@@H]4CC1)[C@H]32	144 ± 29%
COc1ccc(C2C=C(c3ccc4c(c3)OCO4)Oc3c2c(=O)oc2ccccc32)cc1OC (stereo unspecified)	56.4 ± 40%
